The text below walks through data of the supplement of paper PMC10849652.

Of roughly 8,800 targets only a part is listed; those with a hit were picked by preference. About 0.5% of all pairs of compound and target were hits. Unmarked numbers belong to inactive results.

UniProt Q9UKP3, sequence (Q9UKP3 whole entry, looked up): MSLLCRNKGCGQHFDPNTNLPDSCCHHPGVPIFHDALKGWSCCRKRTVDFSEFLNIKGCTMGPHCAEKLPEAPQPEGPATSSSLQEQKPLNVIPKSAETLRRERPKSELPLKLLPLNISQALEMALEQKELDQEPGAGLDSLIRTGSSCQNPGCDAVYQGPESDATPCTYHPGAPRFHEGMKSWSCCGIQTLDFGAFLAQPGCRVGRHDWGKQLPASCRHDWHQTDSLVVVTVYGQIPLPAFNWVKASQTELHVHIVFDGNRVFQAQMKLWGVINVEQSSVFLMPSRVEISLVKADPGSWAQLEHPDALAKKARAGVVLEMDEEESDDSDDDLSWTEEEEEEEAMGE
UniProt O43824, sequence (O43824 whole entry, looked up): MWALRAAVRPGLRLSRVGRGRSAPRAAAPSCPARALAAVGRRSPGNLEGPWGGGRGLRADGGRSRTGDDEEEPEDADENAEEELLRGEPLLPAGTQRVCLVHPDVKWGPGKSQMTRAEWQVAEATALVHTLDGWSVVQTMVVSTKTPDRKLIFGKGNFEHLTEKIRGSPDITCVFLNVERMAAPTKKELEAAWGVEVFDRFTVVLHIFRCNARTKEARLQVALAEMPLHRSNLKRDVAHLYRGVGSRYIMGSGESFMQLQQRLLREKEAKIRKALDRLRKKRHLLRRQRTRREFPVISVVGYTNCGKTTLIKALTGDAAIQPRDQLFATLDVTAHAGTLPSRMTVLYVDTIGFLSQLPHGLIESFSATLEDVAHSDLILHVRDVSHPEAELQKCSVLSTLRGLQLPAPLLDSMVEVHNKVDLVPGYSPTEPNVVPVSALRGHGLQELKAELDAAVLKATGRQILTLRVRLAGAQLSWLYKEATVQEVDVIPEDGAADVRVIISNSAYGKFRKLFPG
UniProt Q1KMD3, sequence (Q1KMD3 whole entry, looked up): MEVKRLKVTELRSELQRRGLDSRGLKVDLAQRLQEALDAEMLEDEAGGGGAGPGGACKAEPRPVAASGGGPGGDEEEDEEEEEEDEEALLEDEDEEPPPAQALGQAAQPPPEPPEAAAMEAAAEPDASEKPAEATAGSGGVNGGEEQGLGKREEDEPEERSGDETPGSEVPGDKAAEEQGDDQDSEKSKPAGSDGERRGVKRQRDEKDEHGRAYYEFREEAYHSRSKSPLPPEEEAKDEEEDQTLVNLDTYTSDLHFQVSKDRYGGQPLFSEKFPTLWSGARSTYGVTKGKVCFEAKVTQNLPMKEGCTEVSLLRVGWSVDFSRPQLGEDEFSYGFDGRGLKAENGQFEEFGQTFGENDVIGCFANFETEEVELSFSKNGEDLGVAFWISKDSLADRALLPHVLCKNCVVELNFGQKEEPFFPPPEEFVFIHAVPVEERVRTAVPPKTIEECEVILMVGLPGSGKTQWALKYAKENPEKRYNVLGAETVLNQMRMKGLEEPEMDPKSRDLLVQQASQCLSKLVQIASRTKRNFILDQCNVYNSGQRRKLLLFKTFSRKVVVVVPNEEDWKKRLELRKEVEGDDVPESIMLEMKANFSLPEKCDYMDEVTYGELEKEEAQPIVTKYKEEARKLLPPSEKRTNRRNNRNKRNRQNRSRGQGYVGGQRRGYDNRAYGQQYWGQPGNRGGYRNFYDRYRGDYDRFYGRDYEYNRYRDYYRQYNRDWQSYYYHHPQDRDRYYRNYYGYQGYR
UniProt Q96A47, sequence (Q96A47 whole entry, looked up): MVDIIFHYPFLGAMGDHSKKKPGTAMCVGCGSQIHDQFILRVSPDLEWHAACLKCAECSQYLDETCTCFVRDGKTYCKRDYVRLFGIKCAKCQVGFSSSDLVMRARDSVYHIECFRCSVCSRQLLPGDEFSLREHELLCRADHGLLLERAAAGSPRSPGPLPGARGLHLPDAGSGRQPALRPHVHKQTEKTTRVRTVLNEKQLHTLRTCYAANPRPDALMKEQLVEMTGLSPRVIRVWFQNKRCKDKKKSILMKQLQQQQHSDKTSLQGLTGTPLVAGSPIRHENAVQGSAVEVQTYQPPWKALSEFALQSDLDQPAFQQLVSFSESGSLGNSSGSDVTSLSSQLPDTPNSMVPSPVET
UniProt Q9H9Y4, sequence (Q9H9Y4 whole entry, looked up): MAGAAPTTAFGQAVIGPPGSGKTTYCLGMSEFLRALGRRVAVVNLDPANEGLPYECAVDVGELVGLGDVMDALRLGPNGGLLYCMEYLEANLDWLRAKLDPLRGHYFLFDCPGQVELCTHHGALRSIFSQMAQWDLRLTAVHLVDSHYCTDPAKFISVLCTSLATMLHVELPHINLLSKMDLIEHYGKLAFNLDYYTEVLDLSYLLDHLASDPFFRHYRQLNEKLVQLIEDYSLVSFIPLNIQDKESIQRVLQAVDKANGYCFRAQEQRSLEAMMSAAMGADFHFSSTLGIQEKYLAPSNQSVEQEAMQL
UniProt P52333, sequence (P52333 whole entry, looked up): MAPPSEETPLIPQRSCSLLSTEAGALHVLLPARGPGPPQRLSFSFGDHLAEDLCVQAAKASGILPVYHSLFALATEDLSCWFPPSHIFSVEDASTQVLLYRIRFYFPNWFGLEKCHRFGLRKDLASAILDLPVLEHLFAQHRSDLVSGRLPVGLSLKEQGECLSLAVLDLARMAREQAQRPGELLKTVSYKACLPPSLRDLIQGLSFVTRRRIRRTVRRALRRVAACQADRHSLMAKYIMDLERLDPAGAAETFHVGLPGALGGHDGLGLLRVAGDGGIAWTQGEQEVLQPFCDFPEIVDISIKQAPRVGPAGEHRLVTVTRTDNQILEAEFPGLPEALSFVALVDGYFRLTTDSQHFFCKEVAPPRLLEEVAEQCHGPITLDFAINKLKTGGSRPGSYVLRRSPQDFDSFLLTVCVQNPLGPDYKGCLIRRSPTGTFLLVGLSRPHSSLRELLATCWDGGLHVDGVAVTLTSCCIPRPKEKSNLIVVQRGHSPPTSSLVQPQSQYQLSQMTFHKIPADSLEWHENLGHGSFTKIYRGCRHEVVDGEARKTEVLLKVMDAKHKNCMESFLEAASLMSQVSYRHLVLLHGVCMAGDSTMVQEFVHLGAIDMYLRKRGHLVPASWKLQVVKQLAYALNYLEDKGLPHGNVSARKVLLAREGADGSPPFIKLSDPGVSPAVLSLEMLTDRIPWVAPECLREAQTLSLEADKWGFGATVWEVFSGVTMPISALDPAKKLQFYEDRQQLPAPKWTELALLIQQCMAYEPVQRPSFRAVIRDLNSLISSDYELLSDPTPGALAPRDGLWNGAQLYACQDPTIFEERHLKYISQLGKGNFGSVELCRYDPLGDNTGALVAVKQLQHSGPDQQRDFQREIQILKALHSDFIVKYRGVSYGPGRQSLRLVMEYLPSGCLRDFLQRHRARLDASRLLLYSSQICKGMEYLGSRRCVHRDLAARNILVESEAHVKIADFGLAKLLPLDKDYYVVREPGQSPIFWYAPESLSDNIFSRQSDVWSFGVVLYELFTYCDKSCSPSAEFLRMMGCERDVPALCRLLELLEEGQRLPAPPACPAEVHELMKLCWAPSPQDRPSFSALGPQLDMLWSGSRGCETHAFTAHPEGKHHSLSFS
UniProt Q8TF64, sequence (Q8TF64 whole entry, looked up): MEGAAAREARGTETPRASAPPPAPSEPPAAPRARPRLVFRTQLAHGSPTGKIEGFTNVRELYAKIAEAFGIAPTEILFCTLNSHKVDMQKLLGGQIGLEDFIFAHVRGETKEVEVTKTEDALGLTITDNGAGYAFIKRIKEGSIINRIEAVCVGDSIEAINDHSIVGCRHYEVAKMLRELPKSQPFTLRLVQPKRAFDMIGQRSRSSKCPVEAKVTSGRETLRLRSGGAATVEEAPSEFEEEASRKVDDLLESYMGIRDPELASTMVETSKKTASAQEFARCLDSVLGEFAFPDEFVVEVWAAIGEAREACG
UniProt P22692, sequence (P22692 whole entry, looked up): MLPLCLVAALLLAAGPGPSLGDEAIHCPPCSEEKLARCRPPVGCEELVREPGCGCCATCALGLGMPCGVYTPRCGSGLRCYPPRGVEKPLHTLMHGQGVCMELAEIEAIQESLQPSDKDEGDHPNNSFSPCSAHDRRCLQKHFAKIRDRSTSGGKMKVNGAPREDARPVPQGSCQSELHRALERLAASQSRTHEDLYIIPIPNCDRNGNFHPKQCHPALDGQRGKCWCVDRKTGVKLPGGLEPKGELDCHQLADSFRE
UniProt Q92769, sequence (Q92769 whole entry, looked up): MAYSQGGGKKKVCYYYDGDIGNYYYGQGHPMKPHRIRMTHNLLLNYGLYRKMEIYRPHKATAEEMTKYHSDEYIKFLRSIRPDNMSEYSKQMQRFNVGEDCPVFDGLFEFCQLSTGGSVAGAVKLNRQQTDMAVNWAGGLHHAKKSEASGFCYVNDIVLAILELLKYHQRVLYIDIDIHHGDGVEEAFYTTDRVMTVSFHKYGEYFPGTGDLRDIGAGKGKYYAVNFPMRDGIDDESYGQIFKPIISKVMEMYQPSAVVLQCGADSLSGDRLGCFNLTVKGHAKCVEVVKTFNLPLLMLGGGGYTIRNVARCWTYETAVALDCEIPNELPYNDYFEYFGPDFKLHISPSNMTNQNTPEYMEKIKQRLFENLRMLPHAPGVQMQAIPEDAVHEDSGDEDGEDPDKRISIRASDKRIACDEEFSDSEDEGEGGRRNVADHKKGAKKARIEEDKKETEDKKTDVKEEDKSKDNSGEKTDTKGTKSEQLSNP
UniProt Q9BQQ3, sequence (Q9BQQ3 whole entry, looked up): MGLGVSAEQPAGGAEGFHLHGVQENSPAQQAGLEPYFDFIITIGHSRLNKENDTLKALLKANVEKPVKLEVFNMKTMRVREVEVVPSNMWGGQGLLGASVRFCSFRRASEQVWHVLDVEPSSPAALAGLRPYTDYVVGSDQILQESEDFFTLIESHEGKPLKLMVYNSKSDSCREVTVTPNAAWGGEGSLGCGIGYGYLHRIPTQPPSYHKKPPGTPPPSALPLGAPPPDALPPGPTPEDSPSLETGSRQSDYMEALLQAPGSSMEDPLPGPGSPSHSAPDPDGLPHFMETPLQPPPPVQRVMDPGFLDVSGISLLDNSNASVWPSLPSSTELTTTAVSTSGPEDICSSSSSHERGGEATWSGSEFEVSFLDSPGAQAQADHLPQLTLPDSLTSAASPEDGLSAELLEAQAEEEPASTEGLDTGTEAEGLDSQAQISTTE

Compound in the experiment: c1ccc([C@@H]2C[C@H]2NC2CCNCC2)cc1
Kind of experiment: log2 fold change, soluble protein after heating vs DMSO (PISA); higher = thermal stabilisation; K562 lysate, 10 uM; active = over 0.2 and 3.5 SD of the protein, either way, in both replicates (recomputed). The essentials:
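Log-two fold change in thermal stability relative to solvent controls is reported from duplicates. For each sample, crude K562 extract from dounce-homogenised pellets in PBS pH 7.4 with 1 mM MgCl2, at 1 mg/mL protein, was treated with 10 μM compound for 30 min. Aliquots heated for 3 min across 48°C-58°C were pooled, brought to 0.5% NP-40 at 4°C and cleared at 21,000xg for 90 min. The supernatant was quantified by TMTpro 16plex LC-MS/MS with channel sums equalised.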
For GIPC3 (UniProt Q8TF64), the log2 fold change was -0.075.
For GORASP1 (UniProt Q9BQQ3) the value was 0.042.
Under HTT (UniProt P42858) stands -0.054.
Regarding H3-3A (UniProt P84243), the log2 fold change is -0.004.
For ITPKA (UniProt P23677) the value was -0.013; for HDAC2 (UniProt Q92769), -0.004; for HSPBAP1 (UniProt Q96EW2), 0.006.
Under GSK3B isoform 2 (UniProt P49841) stands -0.074.
Take GTF3C3 (UniProt Q9Y5Q9): the log2 fold change is 0.032.
For HOMER3 (UniProt Q9NSC5) the value was 0.
Under HDAC10 (UniProt Q969S8) stands -0.055.
Turning to HNRNPUL2 (UniProt Q1KMD3), the log2 fold change is 0.032.
Regarding HS1BP3 (UniProt Q53T59), the log2 fold change is -0.053.
On to JAK3 (UniProt P52333), for which the log2 fold change was 0.254.
Regarding HMGB1 (UniProt P09429), the log2 fold change is 0.115.
HSPA8 (UniProt E9PN89): the log2 fold change was -0.393.
Turning to GTPBP6 (UniProt O43824), the log2 fold change is 0.118.
Turning to ITGB1BP2 (UniProt Q9UKP3), the log2 fold change was -0.029.
For GPN2 (UniProt Q9H9Y4) the value was -0.034.
With HIST2H2AA3 (UniProt Q6FI13), the log2 fold change was 0.277.
As for HNRNPAB isoform 3 (UniProt Q99729), the log2 fold change was -0.069.
On to HNRNPUL1 (UniProt M0R247), for which the log2 fold change is -0.044.
For ISL2 (UniProt Q96A47) the value was 0.207.
For IGFBP4 (UniProt P22692) the value was -0.171; for GNB4 (UniProt Q9HAV0), -0.05.
Regarding IRS2 (UniProt Q9Y4H2), the log2 fold change is -0.354.
As for HMGA1 isoform 2 (UniProt P17096), the log2 fold change is 0.419.
Take IPP (UniProt Q9Y573): the log2 fold change was 0.02.
Take KATNBL1 (UniProt Q9H079): the log2 fold change was -0.071.
Take GYPA, A0A2R8Y7F9: the log2 fold change was -0.163.
